Screening results as filed in PubChem BioAssay.
Only some compounds are listed: those with a hit (about 22% of all), similar ones and a draw of the others.
Pf growth 96h = inhibits malaria parasite growth, 96 h | P. falciparum luciferase reporter growth, 96 h | Potency, µM (doses to about 28.7 µM), for the others: top-dose activity change, negative = inhibition, most hits filed as inhibitors | actives 6.9% (n = 320,000) | AID 504834; also: potency is read from the fitted curve at half-maximal effect; % is scaled to controls: 0 for no effect and ±100 for the full control effect
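Two parasite generations (96 h, 37 C, 5% CO2) of compound exposure in infected erythrocytes (0.05% parasitemia, 2% hematocrit). Luciferase-reporter P. falciparum; decreased luminescence indicates inhibited growth, aimed at apicoplast-acting delayed death.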
LmPK inh = blocks Leishmania mexicana pyruvate kinase activity | purified LmPK, Kinase-Glo ATP luminescence, 1 h | Potency, µM (titrated, usually from 57.5 µM), without a hit: top-dose activity change, negative = inhibition, hits mostly inhibitors | actives 0.37% (n = 290,000) | AID 1721; also: potency is read from the fitted curve at half-maximal effect; % is scaled to controls: 0 for no effect and ±100 for the full control effect
Target sequence (Q27686 whole entry, looked up): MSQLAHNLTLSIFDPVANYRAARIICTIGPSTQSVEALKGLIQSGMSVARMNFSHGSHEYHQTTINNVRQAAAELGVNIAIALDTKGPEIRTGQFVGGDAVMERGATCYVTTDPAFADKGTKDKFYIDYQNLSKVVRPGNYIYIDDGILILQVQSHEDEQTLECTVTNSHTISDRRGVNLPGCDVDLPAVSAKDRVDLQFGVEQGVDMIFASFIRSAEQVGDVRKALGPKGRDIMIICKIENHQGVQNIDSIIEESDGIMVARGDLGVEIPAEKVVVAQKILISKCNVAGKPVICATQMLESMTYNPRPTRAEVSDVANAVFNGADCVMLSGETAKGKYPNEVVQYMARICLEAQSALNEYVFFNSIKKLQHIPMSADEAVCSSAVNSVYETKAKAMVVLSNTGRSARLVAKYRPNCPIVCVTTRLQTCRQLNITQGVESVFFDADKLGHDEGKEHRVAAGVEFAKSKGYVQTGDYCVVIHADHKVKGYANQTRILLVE
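Pyruvate kinase activity monitored as ATP production (luciferase luminescence). Conditions: 0.1 nM enzyme, 0.5 mM PEP, 0.1 mM ADP, 1 h, RT; normalized against uninhibited and no-enzyme wells.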
CHX counter = counter-screen for Shiga toxin inhibitors: cycloheximide protein synthesis inhibition; cell reporter, cycloheximide protein synthesis inhibition counterscreen; max response, %; actives 12% (n = 300,000); in the data active = max response mostly above about 13%, no sharp cut-off; inactive = mostly below about 14%; also: read at 38.3 µM for the half of the compounds with a filed dose; 0% is about no effect
Shiga toxin inh = inhibitors of Shiga toxin in Vero cells | Vero cells, Shiga toxin protein synthesis inhibition reporter | inhibition, % at 38.7 µM | actives 9.2% (n = 290,000); in the data active = inhibition mostly above about 28%, no sharp cut-off; inactive = mostly below about 43%; also: 0% is about no effect
Pf growth 48h = inhibits P. falciparum growth in the first generation, 48 h. AID 504832. Potency, µM (highest dose often 28.7 µM), for the others: at the top dose activity change, negative = inhibition, actives largely listed as inhibitors. actives 5.9% (n = 310,000). P. falciparum luciferase growth in erythrocytes, 48 h; also: potency is read from the fitted curve at half-maximal effect; % is scaled to controls: 0 for no effect and ±100 for the full control effect
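Cell-based growth assay: transgenic P. falciparum expressing firefly luciferase, cultured in red cells within RPMI 1640 containing 0.5% w/v Albumax, 24 mM bicarbonate and gentamycin. A drop in luciferase activity indicates inhibition.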
Numbers without * were called inactive; ? = inconclusive; . = no result given; [ ] = dose if it differs, or a comment. Unless noted, calls follow the shape of the dose curve; as a rule, active = well fitted inhibition curve with a large enough effect; inconclusive = small, poorly fitted or top-dose-only effect, or another doubt; inactive = no such curve, though single readings can be large or run the other way.

SMILES	Pf growth 96h	LmPK inh	CHX counter	Shiga toxin inh	Pf growth 48h
CCNc1nc(SCC(N)=O)nc2sc3c(c12)CCN(C)C3	1µM*	1%	2	-4	?
CCOn1c(=O)c(-c2cc3ccccc3o2)[n+]([O-])c2ccccc21	-55%	1%	47*	163*	92%
CS(=O)(=O)N1CCN(c2ccccc2NC(=O)Cc2ccccc2)CC1	-12%	-3%	10	35	-8%
Cn1ccc(-c2cc(C(=O)O)c3ccccc3n2)n1	8%	3%	-3	-7	-6%
CC(C)Oc1ccc(CNC(=O)C2CCCN(S(=O)(=O)N3CCOCC3)C2)cc1 (configuration not stated)	-17%	2%	-2	16	-2%
CC1=CC(C)(C)N2C(=O)C3(C(C#N)=C(N)OC4=C3C(=O)CC(C)(C)C4)c3cc(C)cc1c32 (configuration not stated)	13µM*	1%	8	-9	.
C[C@H](NS(=O)(=O)c1ccc2c(c1)OCCCO2)C(=O)N1CCN(Cc2ccc(C#N)cc2)CC1	?	.	.	.	-13%
Cc1ccc(NC(=O)c2ccc3nc[nH]c3c2)nc1	5%	2%	-5	-17	23%
C=CCN=C1N[C@@H](c2ccccc2)C(C(=O)OC)=C(C)N1CC	?	-7%	-1	-1	31%
COC(=O)c1ccccc1NC(=O)c1noc2c1CCC2	1µM*	5%	1	-5	3.3µM*
COc1ccc(Cc2nnc(NC(=O)c3cccc([N+](=O)[O-])c3C)s2)cc1	0.47µM*	5%	7	51	57%
Cc1ccc(C(=O)N/N=C\c2ccccn2)cn1	12%	-1%	40*	63*	4%
CCc1cc(SC#N)cc(C)c1NC(=O)CCl	?	-2%	1	15	13µM*
O=C(Nc1ccc2oc(-c3ccncc3)nc2c1)c1ccc2c(c1)OCCO2	9.3µM*	4%	-3	6	?
O=C(c1ccc(S(=O)(=O)NCc2ccco2)cc1)N1CCN(Cc2ccc3c(c2)OCO3)CC1	-8%	-2%	7	-13	-5%
O=C(Nc1ccc(OCC(=O)N2CCOCC2)cc1)Nc1cccc(Cl)c1	-23%	4%	14*	39*	-11%
C=CCn1c(SCC(N)=O)nnc1-c1cccc(Br)c1	14%	2%	2	-15	10%
CC1CCCN(S(=O)(=O)c2ccc(NC(=O)C3CCN(C(=O)c4ccco4)CC3)cc2)C1 (configuration not stated)	?	-2%	-6	17	-21%
C/C(=N\OC(=O)c1ccc(C)cc1)c1c(C)nc2cc(C)ccn12	22%	3%	-6	-5	193%
CCNC(=O)COc1ccc(CC)cc1	4%	-5%	25*	46*	50%
COCCn1c(C)cc(C(=O)COC(=O)CNC(=O)c2ccccc2)c1C	60%	-1%	61*	99*	71%
CCOC(=O)Nc1ccc2c(c1)N(C(=O)CCN(C)C)c1ccccc1CC2	43%	-2%	-2	-5	-11%
CC1CCN(C(=O)c2cc(-c3ccc(Cl)c(Cl)c3)on2)CC1	?	2%	1	20	7%
Cc1cc(C)c(C#N)c(Nc2ccc(F)cc2)n1	?	-6%	-1	-9	32%
CCC(C)c1ccc(O)c(NC(=O)c2cncc(Br)c2)c1 (configuration not stated)	-22%	2%	-1	23	1µM*
O=C(Nc1ccc(-c2ccccc2)cc1)c1ccco1	4.7µM*	0%	2	-3	-16%
COCCNC(=O)C(C)OC(=O)C1=Cc2ccccc2OC1 (configuration not stated)	?	-4%	15*	18	16%
O=[N+]([O-])c1ccc(/C=N/Nc2ccnc3cc(Cl)ccc23)o1	?	-7%	27	169*	2.3µM*
